Rows were chosen to be rich in hits. Some 2% of all compounds tested hit in one or more screens of this group.
FAS TE block = FAS thioesterase domain inhibitors, primary screen, biochemical, fluorescence intensity, uHTS; AID 602261, 2012; inhibition, % at 15 µM; actives 0.67% (n = 360,000); recombinant FAS-TE, OMFH fluorogenic substrate, fluorescence endpoint;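 active means compounds whose normalised, plate-corrected inhibition of enzyme fluorescence in the single-dose primary screen is 50% or more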;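 further: 0% = DMSO with enzyme and 100% = substrate without enzyme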
GC-A act = GC-A stimulated cGMP production enhancers – HEK293 GC-A cells, cGMP TR-FRET, EC30 ANP, primary screen | Atrial natriuretic peptide receptor 1 (Homo sapiens), P16066 | 0% at EC30 ANP, 100% saturating ANP | activation, % at 10 µM | actives 0.14% (n = 370,000) | AID 1671463, 2021; in the data active means activation above about 40%
Target sequence (P16066 whole entry, looked up): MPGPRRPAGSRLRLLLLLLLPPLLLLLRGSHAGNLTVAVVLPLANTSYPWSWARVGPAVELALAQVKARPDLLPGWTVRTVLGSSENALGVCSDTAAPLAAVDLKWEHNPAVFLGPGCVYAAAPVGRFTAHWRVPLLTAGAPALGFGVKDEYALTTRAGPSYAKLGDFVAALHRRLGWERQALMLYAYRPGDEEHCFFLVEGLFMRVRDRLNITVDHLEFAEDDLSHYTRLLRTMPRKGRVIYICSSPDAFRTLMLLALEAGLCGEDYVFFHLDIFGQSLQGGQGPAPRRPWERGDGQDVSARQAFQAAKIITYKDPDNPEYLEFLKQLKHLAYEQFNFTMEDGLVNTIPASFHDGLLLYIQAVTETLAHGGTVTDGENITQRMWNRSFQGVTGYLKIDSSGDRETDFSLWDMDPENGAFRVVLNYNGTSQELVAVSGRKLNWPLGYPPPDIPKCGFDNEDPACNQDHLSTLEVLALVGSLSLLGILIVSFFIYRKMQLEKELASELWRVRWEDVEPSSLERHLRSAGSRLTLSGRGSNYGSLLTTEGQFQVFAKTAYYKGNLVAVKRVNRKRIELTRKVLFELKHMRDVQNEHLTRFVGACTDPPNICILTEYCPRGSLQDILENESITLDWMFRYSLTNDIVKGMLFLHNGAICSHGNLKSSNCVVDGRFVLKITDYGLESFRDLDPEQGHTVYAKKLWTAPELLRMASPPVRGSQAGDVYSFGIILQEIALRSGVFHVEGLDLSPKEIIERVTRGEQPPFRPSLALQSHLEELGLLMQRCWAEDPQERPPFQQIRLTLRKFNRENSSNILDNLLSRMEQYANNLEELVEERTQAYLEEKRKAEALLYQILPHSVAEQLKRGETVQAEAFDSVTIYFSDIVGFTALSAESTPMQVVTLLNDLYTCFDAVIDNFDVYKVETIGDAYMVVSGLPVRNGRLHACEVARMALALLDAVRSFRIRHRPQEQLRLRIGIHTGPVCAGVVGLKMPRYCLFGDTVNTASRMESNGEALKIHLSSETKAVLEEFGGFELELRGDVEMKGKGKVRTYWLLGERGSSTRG
ADAM10 inh = human ADAM10 inhibitors, primary screen, biochemical, QFRET, HTS; recombinant ADAM10, EDANS/DABCYL FRET peptide cleavage, 3 h; inhibition, % at 7 µM; actives 0.62% (n = 370,000);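 active means inhibition above a per-campaign cutoff equal to the mean of compounds falling between control-based bounds plus 3 SD, cut at about 20% in these data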;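 further: 0% = DMSO wells while the 100% control is not disclosed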
NPR2 activator = human GC-B receptor activators, primary screen, HEK293 GC-B cells, cGMP TR-FRET, EC30 CNP; Atrial natriuretic peptide receptor 2 (Homo sapiens), P20594; 0% at EC30 CNP, 100% saturating CNP; activation, % at 10 µM; actives 0.11% (n = 370,000); AID 1920062, 2024;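 active means activation at 10 µM reaching about 35% in either raw or pattern-adjusted values, limit read from the data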
ADAM17 inh = ADAM17 inhibitors, primary screen, biochemical, QFRET; Disintegrin and metalloproteinase domain-containing protein 17 (Homo sapiens), P78536; recombinant ADAM17, EDANS/DABCYL FRET peptide cleavage; inhibition, % at 6.95 µM; actives 0.83% (n = 370,000);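 active means inhibition above the mean of compounds lying between control limits plus 3 SD, set per campaign, cut at about 8.5% in these data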;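 further: 0% = DMSO-only wells as the low control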
FAS-TE inh conf = FAS thioesterase domain inhibitors, confirmation, biochemical, fluorescence intensity, single concentration. shares compounds with FAS TE block. recombinant FAS-TE, OMFH fluorogenic substrate. inhibition, % at 15 µM. actives 45% (n = 2,300). AID 624325, 2012;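 active means compounds inhibiting the enzyme by at least 50% at 15 µM in any one of the replicates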;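 further: 0% = enzyme with DMSO only and 100% = wells lacking enzyme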
The depositor's hits bear a star.

For O=C(N/N=C/c1ccccc1)NC1CCCCC1 the results were FAS TE block 8, GC-A act 4, ADAM10 inh 2, NPR2 activator 0 and ADAM17 inh 0.
For Cc1nc(Sc2ccccc2)c(C#N)c(C)c1[N+](=O)[O-] the results were FAS TE block 59*, GC-A act 0, ADAM10 inh 3, NPR2 activator -1, ADAM17 inh -4 and FAS-TE inh conf 46*.
For C[C@H]1CN([C@@H](C)CO)C(=O)c2cccc(NC(=O)Nc3ccc(C(F)(F)F)cc3)c2O[C@@H]1CN(C)C(=O)Nc1ccc(F)cc1 the results were FAS TE block 45, GC-A act -2, ADAM10 inh 23*, NPR2 activator -2 and ADAM17 inh 6.
For COc1ccc(Oc2c(Cl)cnn(CC(=O)C(c3ccccc3)c3ccccc3)c2=O)cc1 the results were GC-A act -32, ADAM10 inh -8, NPR2 activator -28 and ADAM17 inh -6.
For Cc1nc(N2CCN(S(=O)(=O)c3cccc4nonc34)CC2)c2c3c(sc2n1)CCCC3 the results were FAS TE block 54*, GC-A act -8, ADAM10 inh -6, NPR2 activator -4, ADAM17 inh -5 and FAS-TE inh conf 7.
For CC(NC(=O)C12CC3CC(CC(C3)C1)C2)C(=O)N/N=C/C1=C(N2CCOCC2)C(=C\c2cccc([N+](=O)[O-])c2)/CC1 (centres undefined) the results were FAS TE block 89*, GC-A act 0, ADAM10 inh -4, NPR2 activator 0, ADAM17 inh -4 and FAS-TE inh conf 12.
`COc1ccc(C(=O)CN(CCC(=O)O)S(=O)(=O)c2ccc([N+](=O)[O-])cc2)cc1` gave FAS TE block 71*, GC-A act 4, ADAM10 inh -8, NPR2 activator 7, ADAM17 inh -2 and FAS-TE inh conf 80*.
For CC(=O)N[C@@H](C)CCc1ccc(Oc2ccc(OC(C)C)nc2)cc1 the results were GC-A act 4, ADAM10 inh 4, NPR2 activator 1 and ADAM17 inh -2.
For COC(=O)[C@]12C[C@H](CC(=O)N3CCSCC3)C(=O)N(CCc3ccc(OC)c(OC)c3)C1=C[C@H](C1CCCC1)O[C@@H]2C the results were GC-A act 1, ADAM10 inh -6, NPR2 activator -2 and ADAM17 inh -2.
Screening Cc1ccc(S(=O)(=O)NCC(=O)OCC(=O)Nc2ccc(C)c(S(=O)(=O)N3CCOCC3)c2)cc1 returned FAS TE block -6, GC-A act 2, ADAM10 inh 5, NPR2 activator -3 and ADAM17 inh 6.
`C=C1C(=O)[C@]23C[C@H]1CCC2[C@@]1(C)C(C[C@@H]3O)[C@](C)(C(=O)OC)CC[C@@H]1O` (some centres undefined) gave FAS TE block -9, GC-A act 16, ADAM10 inh -15, NPR2 activator 11 and ADAM17 inh -6.
`Cc1ccc(-c2cc(C#N)c(=O)n(Cc3c(Cl)cccc3Cl)c2)cc1` gave FAS TE block 17, GC-A act 3, ADAM10 inh -35, NPR2 activator -3 and ADAM17 inh -15.
For Cn1cccc1C=NNC(=O)c1cc(-c2ccc(Cl)cc2)n[nH]1 the results were GC-A act 4, ADAM10 inh -5, NPR2 activator -9 and ADAM17 inh -1.
`O=C(CCCC(=O)Nc1cccc(Br)c1)N/N=C/c1cc([N+](=O)[O-])ccc1O` gave FAS TE block 54*, GC-A act -5, ADAM10 inh 11, NPR2 activator 6, ADAM17 inh 6 and FAS-TE inh conf 72*.
For N#Cc1ccc(Oc2ccc(-c3nc4ccccc4nc3-c3ccccc3)cc2)cc1C#N the results were FAS TE block 70*, GC-A act -1, ADAM10 inh -6, NPR2 activator 0, ADAM17 inh -6 and FAS-TE inh conf 28.
COc1ccc(N2CCN(CC(O)COc3ccc4c(c3)CCC4)CC2)cc1 (centres undefined) was read as FAS TE block 0, GC-A act -2, ADAM10 inh 7, NPR2 activator -4 and ADAM17 inh 0.
Screening COc1ccc(C2CC(c3cccs3)=NN2C(=O)CSc2nc(=O)n3ccccc3n2)cc1 (centres undefined) returned FAS TE block 43, GC-A act 8, ADAM10 inh -7, NPR2 activator 8 and ADAM17 inh -1.
Screening COC(=O)[C@@]1(Cc2ccc(OC)cc2)[C@H]2c3cc(C(=O)N4CCCC4)n(Cc4ccsc4Br)c3C[C@H]2CN1C(=O)c1ccccc1 returned FAS TE block 51*, GC-A act -3, ADAM10 inh 9, NPR2 activator -5, ADAM17 inh 4 and FAS-TE inh conf 23.
CC1CCC2(CCC(=O)N2CCCOC(=O)Nc2cccc(C(F)(F)F)c2)CC1 (centres undefined) was read as GC-A act -1, ADAM10 inh -2, NPR2 activator 1 and ADAM17 inh -3.
`Cc1ccccc1NC(=O)C[C@H]1CC[C@H]2[C@@H](COc3ccc(NC(=O)Nc4ccccc4)cc3C(=O)N2C)O1` gave GC-A act 1, ADAM10 inh 2, NPR2 activator 4 and ADAM17 inh -6.
Screening O=C(COC(=O)c1cc([N+](=O)[O-])ccc1N1CCCC1)Nc1ccccc1OC(F)F returned FAS TE block 56*, GC-A act 14, ADAM10 inh 0, NPR2 activator 24, ADAM17 inh -1 and FAS-TE inh conf 43*.
For Cc1nn(Cc2ccc([N+](=O)[O-])cc2)c(=O)n1-c1cccc(Cl)c1 the results were FAS TE block 66*, GC-A act 3, ADAM10 inh -2, NPR2 activator 3, ADAM17 inh 2 and FAS-TE inh conf 75*.
For CC(C)CN(CC(C)C)C(=O)c1cn(C(C)c2ccccc2)nn1 (centres undefined) the results were GC-A act 2, ADAM10 inh -6, NPR2 activator -6 and ADAM17 inh -2.
For Cc1ccccc1NC(=O)CC1SC(=O)N(c2ccccc2)C1=O (centres undefined) the results were FAS TE block -8, GC-A act 8, ADAM10 inh 18, NPR2 activator 6 and ADAM17 inh 0.
Nn1c(SCC(=O)Nc2ccc(OCc3ccccc3)cc2)nnc1-c1cc(-c2ccc(Cl)cc2)n[nH]1 was read as GC-A act 0, ADAM10 inh -6, NPR2 activator -3 and ADAM17 inh -1.
For O=C(Nc1ccc(Br)c(C(F)(F)F)c1)c1ccc(C(F)(F)F)cc1 the results were FAS TE block 46, GC-A act 6, ADAM10 inh 15, NPR2 activator -3 and ADAM17 inh 6.
`NS(=O)(=O)c1ccc(NCc2ccccc2OCc2ccccc2F)cc1` gave FAS TE block 4, GC-A act -4, ADAM10 inh 13, NPR2 activator 3 and ADAM17 inh 7.
